Measurements: ChEMBL document CHEMBL3988442, “University of Dundee, Small-Polar-MMV Screening Library” (2021)
Out of some 48,000 compounds screened, about 13,000 (27%) showed an effect of 50% or more. Some of the results follow.

What follows are compounds tested on Wolbachia pipientis (assay: Anti-Wolbachia Cell-Based Screen). Conditions: 5 µM.
Assay type: functional
Set-up: scale not given: in the data most compounds retested in dose-response had high values

SMILES	Percent Effect [%]
Cc1cccc(C(=O)N2CCn3cnc(COCC4CC4)c3C2)c1	-5.443
CCN1CCNC(=O)C12CCN(C(=O)Cc1ccsc1)CC2	113.3
Cc1cc(C)n(CC2CCCN2C(=O)CCCNc2ncccn2)n1 (stereo not drawn)	-5.56
COCCN(Cc1ccco1)Cc1nc(-c2ccccc2C)no1	-8.039
O=C(N1CCCC1)N1CCC(c2nccn2Cc2cscn2)CC1	-4.277
Cc1nc2n(n1)CC(NCC(=O)N(C)Cc1cccs1)CC2 (stereo not drawn)	8.702
C[C@@H]1CN(c2ccc(Cl)cn2)C[C@@]1(O)C1CC1	109.5
CCN(C(=O)CNC1CCc2ncnn2C1)C1=CCCCC1 (stereo not drawn)	-6.833
Cc1cc(N2CCOCC2)ccc1NC(C)c1nc(C(C)(C)C)no1 (stereo not drawn)	111.3
CCc1cnc(NCCSc2cnn[nH]2)nc1	4.76
O=C1OC2(CCN(C3CCCOC3)CC2)CN1CCc1ccccc1 (stereo not drawn)	0.1893
CCn1ncnc1CN1CCc2[nH]cnc2C1Cc1ccccc1 (stereo not drawn)	-1.907
CC1CCN(C)c2ccccc2N1C(=O)c1ccc(=O)n(C)c1 (stereo not drawn)	-5.744
c1cnnc(NCC2CN(CCn3cccn3)CCO2)c1 (stereo not drawn)	-18.13
CCN(CC)C(=O)N1CCN(Cc2cnc(C)nc2)[C@H]2CS(=O)(=O)C[C@H]21	94.21
CCCc1nnc(NC2CCN(C3CCCC3)CC2)o1	-6.832
CCc1ccc(C(=O)N(CC(F)(F)F)C2CCCOC2)o1 (stereo not drawn)	5.996
COc1ccc(N(C)C(=O)c2cccc(S(C)(=O)=O)c2)cn1	-2.349
CCN1CCC(NC(=O)CN2CCCC2Cn2cccn2)CC1 (stereo not drawn)	18.69
O=c1ccc2c([nH]1)CCC(NS(=O)(=O)C1CC1)C2 (stereo not drawn)	112.2
CC(C)(C)OC(=O)NCC1CCN(C(=O)c2cc(Cl)c[nH]2)CC1	10.1
Cc1noc(C)c1C(=O)NCC(C)N(C)C (stereo not drawn)	-3.203
CN(C)CCOc1ccc(CNC(=O)c2cccc(Cl)c2Cl)cc1	13.68
CNC(=O)Cc1noc(-c2cc3c(s2)CCCC3)n1	9.229
CC(C)(C)OC(=O)NC(C)(C)c1noc(CN2CCCCC2)n1	1.243
CC(=O)N1CC(c2ncn(C(C)C)n2)c2cc(C(=O)NC3CC3)ccc21 (stereo not drawn)	-21.86

SMILES	Percent Effect [%]
COc1ccc(-n2ccnc2-c2cnc(C(C)C)nc2)cc1C(=O)O	-1.473
CC[C@H]1CN(C(=O)c2cccnc2)CC[C@H]1CC(=O)NC1CC1	4.498
CC(C)c1nc(CN(C)C(=O)CCS(=O)(=O)c2ccccc2)no1	-0.5439
CCn1cc(C(=O)N2CCCC(c3[nH]ncc3S(C)(=O)=O)C2)cn1 (stereo not drawn)	-1.066
CCOc1ccccc1NC(=O)Nc1cc(N2CCCC2)ncn1	-20.57
CCn1ccnc1CN1C[C@@H](CN2CCCC2)[C@@H](CO)C1	-1.438
CNC(=O)C1Cn2ccnc2C2(CCN(C(=O)CC3CCCC3)CC2)O1.O=C(O)C(F)(F)F (stereo not drawn)	-0.06928
COc1ccc2c(c1)CCCN2C(=O)NCCc1cnn(C)c1	-4.065
CCC(C(=O)NCc1cc(N2CCOCC2)ncn1)n1cccn1 (stereo not drawn)	-0.1761
Cc1cc(C)nc(NCc2cc3n(n2)CCCN(C(=O)C2CCC2)C3)n1	104.2
COc1ccc(C(=O)NCC(c2cccn2C)N2CCN(C)CC2)cc1 (stereo not drawn)	104.9
Cc1cc(C)cc(N(C)S(=O)(=O)c2cc(C(=O)O)cs2)c1	-4.793
CCc1nc(C2CCCN(c3nccc(N4CCCC4)n3)C2)no1 (stereo not drawn)	-11.44
O=C(CC1COCCN1)NCCc1noc(-c2ccccc2)n1 (stereo not drawn)	-6.645
O=C1N(CCCc2ccccc2)CCCC1(O)CNCc1ccccc1 (stereo not drawn)	-2.179
CCNC(=O)CN(CC)Cc1nc2c(F)cccc2n1CC	-0.387
Cc1noc(C)c1CCC(=O)N[C@@H]1CCC[C@@H](Oc2cccnc2)[C@@H]1O	114.3
CC(C#N)CN(C)Cc1c(Cl)ccc2cccnc12 (stereo not drawn)	4.156
CCc1cc(NCCNC(=O)c2cccnc2)n2nc(C)c(C)c2n1	18.31
CC(=O)Nc1nc(C(=O)N2CCCC(n3ccnc3)C2)cs1 (stereo not drawn)	-0.04658
O=C(C[S+]([O-])Cc1cccc(C(F)(F)F)c1)NC1CCCC1 (stereo not drawn)	-0.5467
CN(C)c1cc(CNC(=O)c2cccnc2O)ccn1	123.9
CCCN(CCO)C(=O)C1CCC(=O)N(Cc2ccc(Cl)cc2)C1 (stereo not drawn)	-2.566
Cc1nn(CC(C)C)c(N(C)C)c1CNCc1cccc2c1OCO2	0.06204
CC1=C(CCN2C[C@H](O)[C@@H](N3CCOCC3)C2)C(C)(C)CCC1	0.7691
CN(C)C[C@H]1OC[C@@H]2CCN(C(=O)c3ccco3)C[C@@H]21.O=C(O)C(F)(F)F	5.332

SMILES	Percent Effect [%]
Cc1cc(C2CCCN2C(=O)COc2ccc(CC#N)cc2)on1 (stereo not drawn)	-5.28
O=C(CCc1ccccc1)N1CCN(C(=O)c2ccc[nH]2)CC1	0.009024
CSc1ccc(CN(C(=O)c2cc(C)[nH]c(=O)c2)C2CC2)cc1	12.75
CCOCc1nc2c(c(NCc3cc(C)on3)n1)CCN(C(C)=O)CC2	-0.7778
Cc1c(C(=O)NCC(F)(F)F)nnn1-c1ccccc1Cl	-14.83
C[C@@H]1CN(Cc2cccc(F)c2)C[C@]12CCN(Cc1cccnc1)C2=O.O=C(O)C(F)(F)F.O=C(O)C(F)(F)F	107.3441
Cc1ccccc1-n1cc(-c2ccnc(N3CCCC(CN)C3)n2)cn1 (stereo not drawn)	108.9
CCC(Nc1ncnc2sc(C(=O)O)c(C)c12)c1ccnn1C (stereo not drawn)	-0.5167
Cc1cc(C(=O)NC2CCc3c(ccc(=O)n3CC3CC3)C2)no1 (stereo not drawn)	117.2
Cc1noc(C)c1CN1CCn2cc(CN3CCCC3)nc2C1.O=C(O)C(F)(F)F.O=C(O)C(F)(F)F	117.4
Cc1[nH]c2c(F)cccc2c1CC(=O)N1CCCC(N)CC1 (stereo not drawn)	-2.417
CC(C)[C@H]1CN(c2ccnc(N)n2)C[C@@H]1NC(=O)C1(C#N)CCOCC1	89.33
Nc1nc2c(c(NC(=O)Nc3cccc(Cl)c3)n1)CCCC2	7.303
Cc1[nH]ccc1C(=O)NC1CCC(N2C(=O)CCC2=O)CC1 (stereo not drawn)	-10.09
Cc1cc(NS(=O)(=O)CC2CCCCO2)ccc1F (stereo not drawn)	4.819
CCCS(=O)(=O)c1ccc(N2CCN(c3ccccn3)CC2)nn1	2.245
CCN(CC(F)(F)F)C(=O)C1CCCN(Cc2cscn2)C1 (stereo not drawn)	6.1
O=C1CN(CC2CC2)Cc2nc(NCc3ccccc3)sc21	59.83
CN1CCOC(CNCc2coc(-c3ccc(Cl)cc3)n2)C1 (stereo not drawn)	81.44
Cc1ccc(CN2CCOC3(CCN(CC4CCOC4)CC3)C2)cc1.O=C(O)C(F)(F)F.O=C(O)C(F)(F)F (stereo not drawn)	104.9
CCOc1ncccc1NC(=O)c1sccc1C	-6.226
COCCNC(=O)c1cc(C)nc(C2CCN(C)CC2)n1	102.6
Cc1cnn(-c2ccc(S(=O)(=O)N(C)CC(C)(CO)CO)cc2F)c1	-2.822
C/C=C(/C)C(=O)NS(=O)(=O)c1ccc(C(F)(F)F)cc1	-1.888
Cc1ccccc1S(=O)(=O)CCOC(C)C	-3.521
CCC[C@H]1CN(S(=O)(=O)c2c(C)noc2C)C[C@@H]1N	-20.84

SMILES	Percent Effect [%]
Cc1nc(N2C[C@@H](CN3CCCN(C)CC3)[C@@H](CO)C2)c2ccsc2n1	13.06
CNc1nc(C(=O)NCc2cccnc2N(C)C)cs1	-18.64
CC(O)CN1CCC(CNCc2ccc(C#N)cc2)CC1 (stereo not drawn)	2.816
Fc1cccc(N2CCCC3(C2)CN(c2ncccn2)CCO3)c1.O=C(O)C(F)(F)F.O=C(O)C(F)(F)F (stereo not drawn)	-1.466
Cc1ccccc1-n1cc(-c2ccnc(N[C@H](CO)C(C)C)n2)cn1	-13.53
Cc1cnc(N2C[C@@H]3[C@@H](C2)OCC(=O)N3CC(C)C)nc1.O=C(O)C(F)(F)F	-17.14
CC(C)c1nsc(N2CCOC3(CCCC3)C2)n1	-27.55
FC1(F)CCN(c2ccccc2)CC12CCN(c1ncccn1)C2 (stereo not drawn)	4.725
O=C(NCC1CCN(CCc2ccccc2)C1)NCC1(O)CCC1 (stereo not drawn)	-8.264
O=C(NCCC(=O)N1CCCc2ccccc21)c1c(F)cccc1F	120
CCN(C)C(=O)c1cccc(S(=O)(=O)NCCc2nc(C)cc(=O)[nH]2)c1	-0.1797
c1ccc(CCN2CCN(C3CCOC4(CCOCC4)C3)CC2)cc1 (stereo not drawn)	96.21
CC(=O)N1C[C@H](c2cc(O)nc(C)n2)[C@@H](c2ccccc2F)C1	117
COCCC(C)NC(=O)Nc1ccc(N2CCOC2=O)c(OC)c1 (stereo not drawn)	-2.31
COC(=O)c1sc(C(F)(F)F)cc1OC	102.8
CC(C)(O)CN1CCN(C(=O)c2cc(Cl)cc3cccnc23)CC1	-2.728
Cc1[nH]nc2ncc(C(=O)N3CCN(CC(C)(C)O)CC3)cc12	-29.67
Cc1cnn(CCCNC(=O)NC(C)C(=O)Nc2ccccc2)c1 (stereo not drawn)	105.3
CC(=O)N(Cc1ncc(C)o1)C1CCN(CCCc2cnn(C)c2)C1 (stereo not drawn)	5.261
C[S+]([O-])c1nncn1CC(=O)c1cccc(Cl)c1 (stereo not drawn)	6.672
CCC(NC1CCCC1)c1ccc(S(C)(=O)=O)cc1 (stereo not drawn)	102.8
CCc1ccc(C(=O)N2CCCC(c3noc(CC)n3)C2)o1 (stereo not drawn)	3.526
CC(C)NC(=O)[C@]12COC[C@H]1CN(Cc1cnn(C)c1)C2	82.27
O=C(O)C(F)(F)F.O=C(O)C(F)(F)F.O=C(c1ccnnc1)N1CCN(Cc2cccnc2)c2ncccc2C1	97.06
COCC1CN(Cc2cccc(C#N)c2)Cc2nccn2C1 (stereo not drawn)	107.2
